# Source: the supplement of paper PMC11417369
# Over roughly 25,000 sequences, “ln(normalized median fluorescence intensity)” has its median near 9.7; the highest 2% begin near 11. This is one part of a sample in which the highest values are shown more often than they occur.
# Tested on: PfAP2-HC AP2 domain (GST-tagged)
# Assay: gcPBM binding intensity (ln(normalized median fluorescence intensity)); higher = stronger DNA binding
# Summary of the method: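 Probes on an Agilent 4 × 180k array were primer-extended, double-stranded and 36 bp long, taken from intergenic genomic regions, with negative controls added. GST-tagged P. falciparum DNA-binding domains from E. coli, about 25 μg on average, were applied to the array for 1 h in 1× PBS containing 1% milk, 0.2 mg/ml BSA, 0.5% salmon testes DNA and 0.03% Triton X-100. Binding intensity, obtained after Alexa488 anti-GST antibody detection and a 488 nm scan, is the highest Masliner-normalised natural-log median intensity across replicate spots of either probe orientation.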
row,Sequence,gcPBM binding intensity (ln)
1,AAGTATTACAACCACACACACACCTATATATCATAG [CACACA_site7878],11
2,TACAAATATGGACACACACACATATATATATATATA [CACACA_site4488],11.3
3,TTTTGTTGTATGATAATTCTTTTATCAATATGTCTT [TGCATGCA_negctrl_site567],9.63
4,AAGGTAAACGGACACACACACATACAAAAAAAAAAA [CACACA_site5961],11.3
5,AGGTGATTAATATATACACACATACATATATATATA [CACACA_site8913],10
6,TGTACAAATATGTACACACACACATATTTATTTATA [CACACA_site6419],10.2
7,ACTTTTTAATATTTTAGTACACAGTAATTCTTACTA [XGTACX_site1425],9.75
8,AATATAAACAAACACACACACATATATATATATATT [CACACA_site5592],10.3
9,TTTTCTTGACCTATTATTCTTCTCATAGTATAATAT [GTGCAC_negctrl_site641],9.62
10,GCACATAAATATATGACACACACACCGATTATATAT [CACACA_site9003],10.8
11,TTTTATAAATATTATACATGCATAATGATAAAAAAA [TGCATGCA_site927],9.55
12,TGGTAATACCCATACACACACACATACACATATATA [CACACA_site8877],10.3
13,TATACACCCGGACACACACACATATATATATATATA [CACACA_site5030],10.3
14,TCATTTCACAAACACACACACACAATATATTTCCTT [CACACA_site3905],10.3
15,TGTACGTTTTTTAACACACACACAAAAAAAAAAAAA [CACACA_site6006],9.84
16,ATTTGAAATGCATGAACACACACAGCTATAAATGCA [CACACA_site8229],9.82
17,AAAGAAAGAAAGAATACACACACACCGATATATATA [CACACA_site9246],10.3
18,CTATATGTTAAATTCTCACACATTATTACAATTTAA [CACACA_site5979],9.67
19,AAAAAAAACACGCGCACACACACACCCACCCACCGA [CACACA_site2206],11.5
20,TAGAAGCATGGACACACACACATACATACCCATACA [CACACA_site4916],11.2
21,CATATATACACATACACACACACACGGACACGCACA [CACACA_site6910],10.5
22,TATATAATATATATGACACACATATTTATATAAATA [CACACA_site4054],9.57
23,ATATATATATAATAAACACACACATATACATATATG [CACACA_site9145],10.5

row,Sequence,gcPBM binding intensity (ln)
1,TAAAAACCAAAGAAAAGTACAAATTTAAATGAGAAA [XGTACX_site7450],9.83
2,AATAAATATAAATACACACCCATATATATATATATA [CACACA_site5436],9.67
3,AAAATTTAAAGCATGACACACAATTATATTATGTGC [CACACA_site3435],9.76
4,CAAATACACGGACACACACACACAAAAAAAAAAAAA [CACACA_site6385],11
5,TATATTTTTATAATAACACACGATATATGTTTAGGA [CACACA_site1283],9.63
6,TATACACATATATAAACACACAAAAAAAAAAAAAAA [CACACA_site7041],9.57
7,TTTTTTTTGTTCTATACAATTATAAAAATAAAATAT [XGTACX_negctrl_site53],9.06
8,AAAAAAAACGAACACACACACATTCAATATAAAACA [CACACA_site6170],10.5
9,AAAAAAAAAAAACACACACACACATACAAAATATAT [CACACA_site1448],11.3
10,AATAAATTTAGACACACACACACATATAAATAAATA [CACACA_site6531],11.1
11,TTATATATTTTTATGTGTACTTATATATATATATAT [XGTACX_site6211],9.77
12,TTTATAAAATTATTTGCATGTAACAATTATAAATTG [TGCATGCA_site1026],9.42
13,ACTCATAAAAATAGATGTACTTTAATAATTTGATTT [XGTACX_site8763],9.48
14,TTATACACAAAAAAAAAAATATATATATATATATAT [XGTACX_negctrl_site5],9.49
15,TTAAACAATTTAGACATACACACAAAAATAATATTA [CACACA_site385],9.87
16,ACGATATTTTTGGTGACACACATATATATATATATA [CACACA_site126],9.8
17,AAGGACAACAAACAAACACACACAAAAAAAAAATAA [CACACA_site9263],10.2
18,AAATACTTATTCGTGGTGCAACAATTTTAAAAATTA,9.49
19,TACACGCATAAACACACACACACACCCATATATATA [CACACA_site8114],11.3
20,TACAATTTAAAACACACACACAATAATACATATATA [CACACA_site1251],11
21,ATAAATATAACATATTGTACCCTTAAAAAGGAACAA [XGTACX_site352],9.5
22,AAAAAAAAAAAAAACACACACATACAGACAAAAATG [CACACA_site83],11.5
23,CAATATAAAAAACACACGCACACAAAAAAAAAAAAA [CACACA_site3521],10.3

row,Sequence,gcPBM binding intensity (ln)
1,CATACACATAGACACACACACATATATACCTATATA [CACACA_site6644],10.8
2,ATGAATAATTAATGATGTACTTAAAAAAAAAAATAT [XGTACX_site6346],9.53
3,TATAATTATATAAATTGTACATAAAAAGTTTTTACT [XGTACX_site3621],9.45
4,TGATAATAAGCATACACACACACACTAAAAAAAAAA [CACACA_site6478],10.9
5,TATCAAAATTAGTATACACACAAAATTAATCAAATA [CACACA_site7117],9.86
6,AAAAAAATAAATAAGACACACACAAAAAAAAAAAAA [CACACA_site8404],11
7,CACAAAAATAAACACACACACATATATATTTATTAT [CACACA_site5923],11.1
8,GACATATTCCCCCCCACACACACACCCACATACATA [CACACA_site2302],11.1
9,GAAATAGAGAGACACACACACATATATTTATGTATT [CACACA_site7794],10.4
10,CACATACATATATACACACACAAAATAATAAAATAA [CACACA_site2308],10.4
11,TACATATATATATACACACATACATATATATACGCA [CACACA_site792],9.85
12,ATATATATATATATAACACACGCAAAAAAATTAAAT [CACACA_site8395],10.1
13,AATAAATAAAAATGCACACAGTTAACATGTTGAATT [CACACA_site4795],10.2
14,CTAAAATACGGACACACACACACATATATATATATA [CACACA_site6138],11.4
15,TGTATGATAACTATAGTGCATTTGGTAATTTTTCCA,9.51
16,GGGGACGCGGGTGGGGGTACTCACACTATGCAAAAT [XGTACX_site7745],9.74
17,TACATTCGGAGTAAAAAAAAATTTATACAATTACTT [XGTACX_negctrl_site29],9.44
18,AGTATACTCGGACACACACACACATATATATATATA [CACACA_site5031],11.7
19,TTATTTTACTTTTATGCAACTAAAAATATTGCTATA [XGTACX_negctrl_site277],9.6
20,AAAAAAACACACACATATATATATATATATATATAT [GTGCAC_negctrl_site498],10.3
21,AAAAAAAAAAAAAAAACACACATATCTGTATTTATA [CACACA_site5760],9.75
22,AAAACATACATATATACACACATATATATATATATA [CACACA_site1852],10.3
23,TATAAAGACACGTACACACACTAAGTATATCCAATA [CACACA_site6855],10.5

row,Sequence,gcPBM binding intensity (ln)
1,AATTAACAAAAACACACACACACACCCACAAAAAAA [CACACA_site517],11.4
2,AATACATACGGACACACACACACATATATATATATA [CACACA_site5884],11.6
3,TAAAAATTGAAGCACACACACAAAAGAAATACAATA [CACACA_site1113],10.9
4,TAATTAAAATTATTTATAAATTAGTATATTTCTATA [CACACA_negctrl_site663],9.42
5,ACCCATAAAAAGGATACACACACACCCACCCATATA [CACACA_site8205],10.6
6,AAAAAAAAGAAAAACACACACATATTTATTTATAAC [CACACA_site6600],10.2
7,ATTTGGCATGGACACACACACACACCGACAGACATA [CACACA_site4491],11.4
8,ATATACTATTATGTGTGTACATAATAATTTATTATA [XGTACX_site3776],9.75
9,TAACCTAAAATAACTACACACACATAAAAAAAAAAA [CACACA_site8807],11.2
10,AAAAAAAAAAAAAACACACACACACCCATACCCATA [CACACA_site5577],10.5
11,CCAACATGCCCACGCACACACAAAAAAAGCATGCAT [CACACA_site4217],10
12,ATAGAAACATATTGACGTACAGTATAATAATACAGT [XGTACX_site197],9.91
13,ATAATACCCAAGCACACACACACACCGATATATATA [CACACA_site8344],11.3
14,AAAGAAGGTAAACACACACACACACCGACAAAAAAA [CACACA_site9255],11.5
15,TACATATAAAAGTACACACACACACCCATATATATA [CACACA_site941],11
16,TATCATGGGTGTATTTCACACACGGATAATCATTTA [CACACA_site8211],9.83
17,CACCCCCACAGACACACACACACACCCATATATATA [CACACA_site364],10.6
18,AAAAAAATAAAGGATATACACACTAATTATATATAT [CACACA_site2812],9.81
19,CTCCTTTCAAAAAAATGTACATGTTTACATTTCAAG [XGTACX_site7342],9.55
20,AGAATAAAAAGGAACACACACACACCCATATATATA [CACACA_site3590],10.7
21,GTGTACAAAATATGGTAATAAAGTAGTTACATGAAT [CACACA_negctrl_site1775],9.86
22,AAAAAAGGAAAAGATACACACCGTAAATTAAAATTT [CACACA_site5908],10.2
